Inconclusive results are not listed. Entries that show only a call come without a potency. The source made the active and inactive calls. Calls come from the whole dose curve.
Assay: p53 small molecule agonists, cell-based qHTS assay: qHTS cell viability counter screen (AID 1963581); note: nearly all actives have a fitted effect of over 45% in size
Details: p53RE-bla HCT-116 viability, ATP luminescence, 16 h; series mostly up to 66 µM
From the text: National Center for Advancing Translational Sciences [NCATS]
Division of Preclinical Innovation [DPI]
U.S. Environmental Protection Agency [EPA]
National Institutes of Environmental Health Sciences [NIEHS]
National Toxicology Program [NTP]
U.S. Food and Drug Administration [FDA]
p53, a tumor suppressor protein, is activated following cellular insult, including DNA damage and other cellular stresses. The activation of p53 regulates cell fate by inducing DNA repair, cell cycle arrest, apoptosis, or cellular senescence. The activation of p53, therefore, is a good indicator of DNA damage and other cellular stresses. The CellSensor p53RE-bla HCT-116 cell line (Invitrogen) contains a stably integrated beta-lactamase reporter gene under control of the p53 response elements. The activation of the reporter gene under culture conditions can be detected by fluorescence intensity. This cell line was used to screen the Tox21 compound library in a 1536-well plate format and to identify agonists that activate the p53 signaling pathway. The cytotoxicity of the Tox21 compound library against the p53 RE-bla HCT-116 cell line was tested in parallel by measuring the intra cellular ATP content in the same wells.
Tox21 Assay Protocol Summary:
The p53RE-bla cells were dispensed at 4,000 cells/5 ul/well in 1536-well black wall/clear bottom plates using a Multidrop dispenser. After the assay plates were incubated at a 37 C/5% CO2 incubator for 5 hours, 23 nL of compounds dissolved in DMSO, positive controls or DMSO only was transferred to the assay plate by a pin tool. The plates were incubated at 37 C for 16 hours. After 1 uL of LiveBLAzerTM B/G FRET substrate was added using a Flying Reagent Dispenser, the plates were incubated at room temperature for 2 hours, and fluorescence intensity was measured by an Envision plate reader. For cell viability readout that measures cytotoxicity, 4 ul/well of CellTiter-Glo reagent was added into the assay plates using a Flying Reagent Dispenser. After 30 min incubation at room temperature, the luminescence intensity in the plates was measured using a ViewLux plate reader.
Potency is the fitted concentration of half-maximal effect.

SMILES	Potency
C[C@]12CCC(=O)C=C1CC[C@@H]1[C@@H]2CC[C@]2(C)C(=O)CC[C@@H]12	inactive
C[N+](C)(C)CC(=O)[O-]	inactive
O=[N+]([O-])c1cc([As](=O)(O)O)ccc1O	inactive
O=P(Oc1ccccc1)(Oc1ccccc1)Oc1ccccc1	inactive
CCOP(=O)(CN(CCO)CCO)OCC	inactive
COC(=O)[C@@H](N)CCCN/C(N)=N/[N+](=O)[O-]	inactive
NCc1cccnc1	inactive
CCN(CC)C(=O)/C(Cl)=C(\C)OP(=O)(OC)OC	inactive
O=S(=O)(c1ccccc1)c1ccccc1	inactive
CC(C)c1ccc(O)cc1	inactive
COC(=O)Nc1cccc(OC(=O)Nc2cccc(C)c2)c1	inactive
Clc1ccc(C(Cl)(Cl)Cl)cn1	inactive
O=C/C=C/c1ccco1	inactive
CC(=O)C1CCOC1=O (stereo not given)	inactive
CCN(CCO)CCO	inactive
C=C(C)CCl	inactive
N#CC(c1ccccc1)c1ccccc1	inactive
CC(C)C1(C)N=C(c2ncccc2C(=O)O)NC1=O (stereo not given)	inactive
ClCc1ccccc1CCl	inactive
CNC(=O)Oc1cccc2ccccc12	inactive

SMILES	Potency
CN=C=S	inactive
CCCCOCCOP(=O)(OCCOCCCC)OCCOCCCC	inactive
OCC(Br)CBr (stereo not given)	inactive
Oc1cc(Cl)ccc1Cl	inactive
CC(C)(C#N)N=NC(C)(C)C#N	inactive
O=[N+]([O-])/C=C/c1ccccc1	inactive
N#Cc1ccccc1Cl	inactive
C=CC(=O)OCC(CC)(COC(=O)C=C)COC(=O)C=C	26.4 µM (active)
O=C(O)c1ccccn1	inactive
O=C(O)C(F)(F)C(F)(F)C(F)(F)C(F)(F)C(F)(F)C(F)(F)C(F)(F)F	inactive
C[C@@H]1CN(C2CCC(C#N)(c3ccc(F)cc3)CC2)CC[C@]1(C(=O)O)c1ccccc1 (stereo not given in full)	inactive
CC[N+]1(CC)CCC(OC(=O)C(O)(c2ccccc2)c2ccccc2)C1 (stereo not given)	inactive
C=C(Cl)CCl	inactive
O=S1OCC2C(CO1)C1(Cl)C(Cl)=C(Cl)C2(Cl)C1(Cl)Cl (stereo not given)	inactive
CCCCCCCCCCn1cc[n+](C)c1	inactive
CC1(C)[C@H](C(=O)O[C@H](C#N)c2cccc(Oc3ccccc3)c2)[C@@H]1C=C(Br)Br	inactive
Brc1ccc(Oc2cc(Br)c(Br)cc2Br)c(Br)c1	inactive
CCCN(CCC)c1c([N+](=O)[O-])cc(C(C)C)cc1[N+](=O)[O-]	inactive
BrCC(Br)c1ccccc1 (stereo not given)	inactive
COC(C)(C)C	inactive

Source: PubChem BioAssay (Tox21)
